Test results as given in publication PMC5700166.

Each sequence was assayed against T1, GST-Co-NF-kB (Capsaspora owczarzaki, UniProt F1ARL5 200-546) (assay: protein-binding microarray (PBM); PBM: ~300 nM protein, 6 mM HEPES pH 7.8, 80 mM KCl, 0.5 mM EDTA, 0.5 mM EGTA, 6% glycerol, 35 ng/ul poly-dIdC, 1% milk, 1 h, room temperature; Ap Aiptasia and Nv Nematostella (sea anemones) / Co Capsaspora / Aq Amphimedon (sponge) / Dm Drosophila / Hu human; RHD is the Rel homology domain; high values mean tight binding). Conditions: dsDNA, one strand shown.
T1 sequence: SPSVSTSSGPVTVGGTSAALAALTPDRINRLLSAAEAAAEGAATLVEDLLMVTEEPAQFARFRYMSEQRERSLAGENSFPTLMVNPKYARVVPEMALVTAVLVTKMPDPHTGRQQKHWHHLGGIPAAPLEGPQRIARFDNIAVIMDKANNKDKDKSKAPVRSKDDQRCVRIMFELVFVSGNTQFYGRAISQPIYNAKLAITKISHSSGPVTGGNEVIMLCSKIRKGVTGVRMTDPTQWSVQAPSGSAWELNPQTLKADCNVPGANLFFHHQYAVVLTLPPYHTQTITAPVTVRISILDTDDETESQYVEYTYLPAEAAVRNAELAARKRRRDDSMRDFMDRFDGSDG

| Sequence | binding signal [z-score] |
| --- | --- |
| CCGATTAACATCAGGGGAGTTAATGATGTTAATCGGGTCTTGATTCGCTTGACGCTGCTG | 3.34 |
| CCGATTAACATCAACATCCCCCCTGATGTTAATCGGGTCTTGATTCGCTTGACGCTGCTG | 5.48 |
| CCGATTAACATCAGGCCGTCCCCTGATGTTAATCGGGTCTTGATTCGCTTGACGCTGCTG | 1.48 |
| CCGATTAACATCACATATTTCCCTGATGTTAATCGGGTCTTGATTCGCTTGACGCTGCTG | 4.94 |
| CCGATTAACATCACTTGGGAAACTGATGTTAATCGGGTCTTGATTCGCTTGACGCTGCTG | 2.44 |
| CCGATTAACATCACGGGAAACCCTGATGTTAATCGGGTCTTGATTCGCTTGACGCTGCTG | 3.68 |
| CCGATTAACATCAGGGTATTCCATGATGTTAATCGGGTCTTGATTCGCTTGACGCTGCTG | 1.19 |
| CCGATTAACATCACAGGGAATTCTGATGTTAATCGGGTCTTGATTCGCTTGACGCTGCTG | 3.45 |
| CCGATTAACATCAGGGGGAGAGATGATGTTAATCGGGTCTTGATTCGCTTGACGCTGCTG | 5.69 |

The sequences below were run against T2, GST-Dm-Relish (Drosophila melanogaster, UniProt Q94527 99-473) in the same assay as above. Conditions: dsDNA, one strand shown.
T2 sequence: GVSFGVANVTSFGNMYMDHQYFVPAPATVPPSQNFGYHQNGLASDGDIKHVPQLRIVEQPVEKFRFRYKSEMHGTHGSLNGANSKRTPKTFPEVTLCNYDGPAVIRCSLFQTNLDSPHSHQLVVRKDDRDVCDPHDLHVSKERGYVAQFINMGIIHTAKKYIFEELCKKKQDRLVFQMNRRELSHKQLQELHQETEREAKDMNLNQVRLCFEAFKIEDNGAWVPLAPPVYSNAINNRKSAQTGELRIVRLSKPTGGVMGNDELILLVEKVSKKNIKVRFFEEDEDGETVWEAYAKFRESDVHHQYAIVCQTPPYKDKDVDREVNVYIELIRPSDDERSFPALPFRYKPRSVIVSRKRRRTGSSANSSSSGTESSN

| Sequence | binding signal [z-score] |
| --- | --- |
| CCGATTAACATCAAATAGGGAATTGATGTTAATCGGGTCTTGATTCGCTTGACGCTGCTG | 1.32 |
| CCGATTAACATCACGTTATTCCCTGATGTTAATCGGGTCTTGATTCGCTTGACGCTGCTG | 4.77 |
| CCGATTAACATCAAGGGATTTTCTGATGTTAATCGGGTCTTGATTCGCTTGACGCTGCTG | 6.57 |
| CCGATTAACATCAGGAGTTACCCTGATGTTAATCGGGTCTTGATTCGCTTGACGCTGCTG | 5.11 |
| CCGATTAACATCAGGGATTTCTATGATGTTAATCGGGTCTTGATTCGCTTGACGCTGCTG | 5.1 |
| CCGATTAACATCAGGGAACAACCTGATGTTAATCGGGTCTTGATTCGCTTGACGCTGCTG | 4.7 |
| CCGATTAACATCAGAATGCCCCCTGATGTTAATCGGGTCTTGATTCGCTTGACGCTGCTG | 3.56 |
| CCGATTAACATCAACTAATTCCCTGATGTTAATCGGGTCTTGATTCGCTTGACGCTGCTG | 1.91 |
| CCGATTAACATCAGGGAGCCCCCTGATGTTAATCGGGTCTTGATTCGCTTGACGCTGCTG | 9.12 |
| CCGATTAACATCACCCGGGAAAATGATGTTAATCGGGTCTTGATTCGCTTGACGCTGCTG | 1.52 |
| CCGATTAACATCAGGGGGATGGATGATGTTAATCGGGTCTTGATTCGCTTGACGCTGCTG | 2.24 |
| CCGATTAACATCAGACTTCCCCATGATGTTAATCGGGTCTTGATTCGCTTGACGCTGCTG | 4.24 |
| CCGATTAACATCAGGGAATGTACTGATGTTAATCGGGTCTTGATTCGCTTGACGCTGCTG | 7.08 |
| CCGATTAACATCACACATTTCCCTGATGTTAATCGGGTCTTGATTCGCTTGACGCTGCTG | 1.1 |
| CCGATTAACATCAACCACCCCCCTGATGTTAATCGGGTCTTGATTCGCTTGACGCTGCTG | 4.6 |
| CCGATTAACATCAGGGATTCCCATGATGTTAATCGGGTCTTGATTCGCTTGACGCTGCTG | 10 |
| CCGATTAACATCAATTCCCAAGGTGATGTTAATCGGGTCTTGATTCGCTTGACGCTGCTG | 1.17 |
| CCGATTAACATCAGAATTACCCATGATGTTAATCGGGTCTTGATTCGCTTGACGCTGCTG | 1.97 |
| CCGATTAACATCAGGGGTTTACCTGATGTTAATCGGGTCTTGATTCGCTTGACGCTGCTG | 9.7 |
| CCGATTAACATCAGACAATTCCCTGATGTTAATCGGGTCTTGATTCGCTTGACGCTGCTG | 1.37 |
| CCGATTAACATCACCCATCCCCCTGATGTTAATCGGGTCTTGATTCGCTTGACGCTGCTG | 2.93 |
| CCGATTAACATCACTTCCCCCCATGATGTTAATCGGGTCTTGATTCGCTTGACGCTGCTG | 3.34 |
| CCGATTAACATCATCCCCGTGTCTGATGTTAATCGGGTCTTGATTCGCTTGACGCTGCTG | 2.12 |
| CCGATTAACATCAGGGAATGCACTGATGTTAATCGGGTCTTGATTCGCTTGACGCTGCTG | 5.07 |
| CCGATTAACATCAATTTTCCCAATGATGTTAATCGGGTCTTGATTCGCTTGACGCTGCTG | 1.29 |
| CCGATTAACATCAGTTCCCCCCATGATGTTAATCGGGTCTTGATTCGCTTGACGCTGCTG | 3.62 |
| CCGATTAACATCACGAGTTTCCCTGATGTTAATCGGGTCTTGATTCGCTTGACGCTGCTG | 1.16 |
| CCGATTAACATCAAGCGTTCCCCTGATGTTAATCGGGTCTTGATTCGCTTGACGCTGCTG | 3.82 |
